Source: PubChem
USP2a inhib – USP2a (human) protease inhibition | O75604 | USP2a enzymatic assay, qHTS inhibition | Potency, µM (doses to about 38.3 µM), actives largely listed as inhibitors | hit rate 0.1% among 60,000 | AID 927; further: nearly all actives have a fitted effect of over 60% in size
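USP2 core (20 nM final) was preincubated with compound for 30 min at RT in 20 mM Tris-HCl pH 8.0, 2 mM CaCl2, 2 mM beta-mercaptoethanol; Ub-PLA2 (20 nM) plus NBD C6-HPC (20 uM) then added, fluorescence read after 2.5 h.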
Hsp90 Hop PPI – changes Hsp90-Hop TPR2A binding signal, up or down; AlphaScreen TPR2A-His6 binding biotin-Hsp90 C-terminal peptide; Potency, µM (doses to about 57 µM); hit rate 0.44% among 71,000; AID 595; active means well fitted curve in either direction with a large enough effect; inconclusive means small, poorly fitted or top-dose-only effect, or another doubt
Tau fil binding – binders of human tau filaments. AID 596. Potency, µM (top dose mostly 57.1 µM). hit rate 2% among 71,000. recombinant tau filaments, thioflavin S fluorescence, 15 h; filaments grown with octadecylsulfate alongside compound;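 further: actives lower thioflavin S fluorescence by blocking filaments or displacing dye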
Target sequence (P10636 whole entry, looked up): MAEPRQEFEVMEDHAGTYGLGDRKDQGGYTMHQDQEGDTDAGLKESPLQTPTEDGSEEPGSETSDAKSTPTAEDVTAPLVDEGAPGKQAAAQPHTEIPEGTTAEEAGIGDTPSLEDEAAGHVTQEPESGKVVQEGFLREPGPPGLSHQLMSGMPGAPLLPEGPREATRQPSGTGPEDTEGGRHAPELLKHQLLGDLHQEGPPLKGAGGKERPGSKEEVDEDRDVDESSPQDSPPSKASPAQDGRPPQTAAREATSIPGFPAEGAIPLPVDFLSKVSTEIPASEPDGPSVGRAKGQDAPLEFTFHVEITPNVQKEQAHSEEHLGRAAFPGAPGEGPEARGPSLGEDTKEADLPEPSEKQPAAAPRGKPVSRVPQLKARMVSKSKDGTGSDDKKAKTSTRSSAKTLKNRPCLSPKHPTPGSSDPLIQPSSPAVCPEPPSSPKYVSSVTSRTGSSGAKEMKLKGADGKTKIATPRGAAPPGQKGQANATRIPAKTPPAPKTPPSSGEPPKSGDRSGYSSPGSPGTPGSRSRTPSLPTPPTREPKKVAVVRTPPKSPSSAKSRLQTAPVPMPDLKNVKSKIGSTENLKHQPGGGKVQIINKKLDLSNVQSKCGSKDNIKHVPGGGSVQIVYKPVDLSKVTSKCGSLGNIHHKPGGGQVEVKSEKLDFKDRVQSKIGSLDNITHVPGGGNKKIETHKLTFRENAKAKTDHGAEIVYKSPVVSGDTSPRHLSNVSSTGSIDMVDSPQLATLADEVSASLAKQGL
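Read-out: ThS fluorescence, 450 nm excitation/510 nm emission; lower signal marks blocked filament formation or displaced dye. Tau at 1 uM with 30 uM ODS, 10 uM ThS, 5 mM DTT, 100 mM NaCl, 10 mM HEPES pH 7.4; 15 h, 37 C.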
ALOX15 inhib – blocks human 15-lipoxygenase activity | P16050 | purified 15hLO-1, xylenol orange hydroperoxide absorbance | Potency, µM (top dose mostly 57.1 µM), hits mostly inhibitors | hit rate 1.4% among 74,000 | AID 887; further: nearly all actives have a fitted effect of over 55% in size
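Compounds were preincubated 15 min at room temperature with 40 nM purified human enzyme (25 mM Hepes pH 7.5, 0.01% Triton X-100); 50 uM arachidonic acid reacted 6 min. Fe-xylenol orange detection, 30 min, absorbance ratio 573/405 nm.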
Bst PK mod – modulators of Bacillus stearothermophilus pyruvate kinase | purified pyruvate kinase, luminescence ATP production; ribose 5-phosphate activator present at AC10 | Potency, µM | hit rate 1.2% among 51,000; in the data active means potency below about 11 µM; inconclusive means mostly about 12 µM to 25 µM;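 the screen sought inhibitors and activators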
GBA mod – human lysosomal glucosylceramidase modulation; P04062; purified enzyme, resorufin glucoside fluorescence (screen aimed at inhibitors), 20 min; Potency, µM; hit rate 1.1% among 48,000; AID 360; in the data active means potency below about 15 µM; inconclusive means mostly about 16 µM to 33 µM;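 further: the screen sought inhibitors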
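Wild-type enzyme at 0.2 nM final in 50mM citric acid/KH2PO4, 10mM sodium taurocholate, 0.01% tween-20, pH 5.9, with resorufin beta-D-glucopyranoside at 30 uM final. Compounds titrated, 20 min at RT, red fluorescence read; AC50 from titration.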
Numbers stand for hits; 0 = inactive; ? = inconclusive; - = no result shown; ! = not active in a repeat; [ ] = dose if it differs, or a comment. Compounds with a hit are over-represented: about 4.6% of the library has one in this group of screens. Unless noted, the call rests on the fitted dose curve; in most records, active means well fitted curve in the direction sought with a large enough effect; inconclusive means small, poorly fitted or top-dose-only effect, or another doubt; inactive means no such curve, though single readings can be large; an effect the other way counts as inactive or inconclusive.

SMILES	USP2a inhib	Hsp90 Hop PPI	Tau fil binding	ALOX15 inhib	Bst PK mod	GBA mod
C=CCSC1=NC(N)=C(C#N)C2(CCCCC2)C1C(N)=O (stereo unspecified)	0	0	0	0	-	-
CC(=O)[C@@]1(O)Cc2c(O)c3c(c(O)c2[C@H](O[C@H]2C[C@H](N)[C@H](O)[C@H](C)O2)C1)C(=O)c1ccccc1C3=O	0	?	1.58µM	?	-	-
Cc1nc(N2CCc3ccccc3C2)[nH]c(=O)c1CCC(C)C	0	0	0	0	0	5.28
COc1cc(-c2nnc3sc(C4CCCCC4)nn23)cc(OC)c1OC	0	0	0	0	0	7
CN(Cc1ccco1)c1nc(-c2cccnc2)nc2ccccc12	0	0	0	0	-	-
N#CC1=C(SCC(=O)NC23CC4CC(CC(C4)C2)C3)NC(=O)C(C#N)C12CCCCC2 (stereo unspecified)	0	0	?	0	0	6.2
COCC(=O)Nc1ccc(Nc2ccccc2)cc1	0	0	7.94µM	0	0	0
Cc1cc(NC(=O)c2ccccc2F)n(-c2nc3ccccc3[nH]2)n1	0	0	0	0	0	0
CCN(CC)C(=O)c1cc2sc3ccccc3c2s1	0	0	0	25µM	-	-
Nc1nc(Nc2ccccc2)nc2ccccc12	-	0	0	?	5.47	?
O=c1c(-c2ccccc2)nc2cnc(N3CCOCC3)nc2n1CCc1ccccc1	0	5.01µM	0	0	-	-
CCN(Cc1cc2cccc(C)c2[nH]c1=O)C(=O)c1ccccc1OC	0	0	0	0	-	0
Cc1ccc(S(=O)(=O)c2cc3c(=O)n4ccccc4nc3n(Cc3ccco3)c2=N)cc1C	0	0	0	32µM	0	0
Cn1c(=O)c(-c2cc(F)cc(F)c2)nc2cnc(Nc3ccccc3)nc21	0	0	6.3µM	0	-	-
COc1cccc(Cn2c(=O)c(-c3cc(F)cc(F)c3)nc3cncnc32)c1	0	0	13µM	0	-	-
Cc1cc(NC(=O)c2cnn3c(C(F)F)cc(-c4ccccc4)nc23)no1	0	0	?	0	0	0
O=C(NCCCN1CCN(c2ccccc2F)CC1)C1CCCN(S(=O)(=O)c2cnc[nH]2)C1 (stereo unspecified)	-	0[2.3 µM]	0	0	-	-
CCOc1ccc(NS(=O)(=O)c2ccc3[nH]cc(C(=O)NC(C)CC)c(=O)c3c2)cc1 (stereo unspecified)	0	0	0	25.1µM	0	0
COc1ccccc1-c1nccc(NCc2cccs2)n1	0	0	0	10µM	-	-
COc1ccc(-c2coc3cc(O)ccc3c2=O)c(OC)c1	0	-	-	0	-	-
CC(=O)NC(=O)NC1CSCC1OC(C)=O (stereo unspecified)	0	0	0	0	0	0
CCOc1ccc(NC(=O)Nc2ccc3nccnc3c2)cc1	0	0	25µM	0	-	-
COC(=O)C1=C(C)NC(=O)CC1c1cc2c(cc1Br)OCO2 (stereo unspecified)	0	0	0	0	-	-
CC1CCC2C(=O)OC(Cc3ccccc3)CN2C1c1ccc(Br)cc1 (stereo unspecified)	-	-	-	0[11.4 µM]	-	-
N=c1c(S(=O)(=O)c2ccccc2)cc2c(=O)n3ccccc3nc2n1Cc1ccco1	0	0	0	0	0	0
SMILES	USP2a inhib	Hsp90 Hop PPI	Tau fil binding	ALOX15 inhib	Bst PK mod	GBA mod
CCOc1ccc2nc(-c3ccccc3)[nH]c2c1	0	0	0	0	1.97	0
CCOC(=O)c1sc2nc(N3CCOCC3)c3c(c2c1N)CC(C)(C)N(C)C3	0	0	13µM	0	-	-
CCOC(=O)Cc1cnc(NC(=O)Cn2nnc(-c3ccc(OCC)cc3)n2)s1	0	0	0	0	0	0
C=CCSC1=N/C(=C\C=C\c2ccco2)C(=O)S1	?	?	10µM	20µM	-	-
CCc1ccccc1OC[C@@H](O)CN[C@H]1CCCc2ccccc21	-	0	13µM	0	-	-
COc1cccc(-c2nnc3sc(C4CCCCC4)nn23)c1	-	-	-	-	0	-
OCCN1CCN(CC#CCn2c3ccccc3c3ccccc32)CC1	0	0	0	0	0	-
O=C(NCc1ccccc1)C1CCN(S(=O)(=O)N2CCCCCC2)CC1	0	0	0	0	0	0
NC(=O)c1cnn2c1NC(c1ccc(F)cc1)CC2C(F)(F)F (stereo unspecified)	0	0	0	0	0	0
COC(=O)C1=C(C)Nc2ccc(C)cc2S1	-	0[2.3 µM]	20µM	10µM	-	-
